Source: PubChem (The Scripps Research Institute Molecular Screening Center)
LYPLA2 inh = LYPLA2 inhibitors, primary screen, counter-screen for PME1 inhibitor project, biochemical, fluorescence polarization, FP-Rh probe ABPP | Acyl-protein thioesterase 2 (Homo sapiens), O95372 | recombinant LYPLA2 | inhibition, % at 5.9 µM | actives 0.38% (n = 320,000) | AID 2177, 2009;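 active means inhibition above the screen-wide mean plus 3 SD, limit set per campaign, cut at about 26% in these data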;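 further: 0% = LYPLA2 with DMSO and 100% = wells lacking LYPLA2 enzyme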
Target sequence (O95372 whole entry, looked up): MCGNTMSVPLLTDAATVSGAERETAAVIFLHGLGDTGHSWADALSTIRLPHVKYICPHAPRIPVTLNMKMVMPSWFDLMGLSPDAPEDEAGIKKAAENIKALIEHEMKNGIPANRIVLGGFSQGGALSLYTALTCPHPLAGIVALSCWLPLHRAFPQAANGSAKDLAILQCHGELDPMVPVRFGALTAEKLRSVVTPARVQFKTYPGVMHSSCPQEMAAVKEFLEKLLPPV
LYPLA1 counter = LYPLA1 inhibitors, primary screen, counter-screen for PME1 inhibitor project, biochemical, fluorescence polarization, FP-Rh probe ABPP; actives 0.16% (n = 320,000); Acyl-protein thioesterase 1 (Homo sapiens), O75608; inhibition, % at 5.9 µM; AID 2174, 2009; recombinant LYPLA1;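 active means inhibition above the mean of all tested compounds plus 3 SD, set per campaign, cut at about 14% in these data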;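 further: inhibitors block serine hydrolase probe labeling of LYPLA1 so polarization falls; 0% = enzyme with DMSO and 100% = wells lacking LYPLA1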
PME-1 primary = PME-1 inhibitors via competitive probe labeling, primary screen, biochemical, fluorescence polarization, FP-Rh probe, HTS. Protein phosphatase methylesterase 1 (Homo sapiens), Q9Y570. recombinant PME-1. inhibition, % at 5.9 µM. actives 0.53% (n = 320,000). AID 2130, 2009;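 active means inhibition above the campaign mean of all compounds plus 3 SD, cut at about 26% in these data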;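 further: competitive labeling of PME-1 active site by serine hydrolase directed probe; 0% = PME-1 with DMSO and 100% = wells lacking PME-1 enzyme; inhibitors block probe labeling so polarization falls and inhibition rises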
PAD4 inh = human PAD4 inhibitors, primary screen, biochemical, fluorescence polarization, 1536-well format | inhibition, % at 6.36 µM | actives 0.41% (n = 330,000) | recombinant PAD4, RCA probe fluorescence polarization | AID 485272, 2010;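 active means percent inhibition above a cutoff equal to the mean of all tested compounds plus 3 SD, cut at about 15% in these data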;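 further: 0% = PAD4 with RCA probe and DMSO and 100% = probe without PAD4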
GSTO1 inh = inhibitors of recombinant GSTO1, primary screen, counter-screen for RBBP9 inhibitor project, biochemical, fluorescence polarization; Glutathione S-transferase omega-1 (Homo sapiens), P78417; activity-based probe fluorescence polarization; inhibition, % at 5.96 µM; actives 1.1% (n = 300,000);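 active means inhibition above the campaign mean inhibition plus 3 SD, cut at about 35% in these data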;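 further: 0% = GSTO1-1 with DMSO and 100% = wells lacking GSTO1-1 enzyme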
Target sequence (P78417 whole entry, looked up): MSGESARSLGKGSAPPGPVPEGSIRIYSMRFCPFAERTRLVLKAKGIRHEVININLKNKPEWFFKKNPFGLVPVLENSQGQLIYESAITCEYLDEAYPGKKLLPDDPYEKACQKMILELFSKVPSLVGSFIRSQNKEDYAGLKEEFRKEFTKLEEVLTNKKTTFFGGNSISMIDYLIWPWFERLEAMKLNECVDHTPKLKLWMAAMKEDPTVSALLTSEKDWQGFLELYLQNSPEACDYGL
Fam108B counter = mouse Fam108B serine hydrolase inhibitors, primary screen, counter-screen for RBBP9 inhibitor project, biochemical, fluorescence polarization. recombinant Fam108B, FP-Rh probe fluorescence polarization. inhibition, % at 9.51 µM. actives 0.33% (n = 300,000);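 active means inhibition above the screen mean inhibition plus 3 SD, computed separately per campaign, cut at about 18% in these data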;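 further: inhibitors lower polarization as less probe binds the enzyme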
PAD4 confirm = human PAD4 inhibitors, confirmation, biochemical, fluorescence polarization; shares compounds with PAD4 inh; AID 488796, 2010; actives 28% (n = 1,200); inhibition, % at 6.36 µM; recombinant PAD4, RCA probe fluorescence polarization;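 active means mean inhibition across replicates above the hit cutoff set by the earlier primary screen, cut at about 15% in these data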;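 further: inhibitors block active-site labeling by the probe so polarization falls; 0% = PAD4 with probe and DMSO and 100% = probe without PAD4 enzyme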
* = called active by the depositor. Hits are enriched below; roughly 1.8% of the tested compounds scored in any of these assays.

Screening COc1ccc2ccccc2c1/C=N/Nc1cccc(C(=O)O)c1 returned LYPLA2 inh 8.2, LYPLA1 counter 8.9, PME-1 primary 13.6, PAD4 inh 21.1*, GSTO1 inh 14.6, Fam108B counter 7.6 and PAD4 confirm 1.5.
`O=C(Nc1ccc(O)cc1)c1ccc2c(c1)C(=O)N(N1C(=O)c3ccccc3C1=O)C2=O` gave LYPLA2 inh -3.0, LYPLA1 counter -1.0, PME-1 primary -4.2, PAD4 inh 2.2, GSTO1 inh -2.8 and Fam108B counter 3.3.
Screening Cc1ccc(S(=O)(=O)N2CCN(C(=O)Cc3ccccc3)CC2)cc1C returned LYPLA2 inh 1.5, LYPLA1 counter -1.1, PME-1 primary 4.9, PAD4 inh 21.8* and PAD4 confirm -0.6.
`CC(=O)c1ccc(N2CCN(S(=O)(=O)c3ccc(-c4cnc(C5CC5)o4)cc3)CC2)cc1` gave LYPLA2 inh 6.0, LYPLA1 counter -3.0, PME-1 primary 9.0, PAD4 inh -0.2, GSTO1 inh -13.2 and Fam108B counter -1.2.
Screening Cc1ccc(S(=O)(=O)N(C)CC(=O)Nc2nc3ccccc3s2)cc1 returned LYPLA2 inh 5.3, LYPLA1 counter 0.3, PME-1 primary -1.3, PAD4 inh 0.8, GSTO1 inh 1.2 and Fam108B counter 1.2.
NNC(=O)c1snnc1-c1ccccc1 was read as LYPLA2 inh 2.9, LYPLA1 counter -1.3, PME-1 primary -1.6, PAD4 inh 39.6*, GSTO1 inh -0.1, Fam108B counter -1.0 and PAD4 confirm 13.9.
O=c1oc(-c2ccc(Br)cc2)nc2ccccc12 was read as LYPLA2 inh 6.6, LYPLA1 counter 1.8, PME-1 primary -4.9, PAD4 inh -6.4, GSTO1 inh -12.7 and Fam108B counter -9.3.
Screening CC(=O)N1CCN=C1SCc1ccc(C)cc1 returned LYPLA2 inh 3.0, LYPLA1 counter -0.4, PME-1 primary 3.9, PAD4 inh -1.2, GSTO1 inh 4.2 and Fam108B counter -1.4.
`COc1cccc(NC(=O)CN(C)C(=O)c2cccc(S(=O)(=O)Nc3ccccc3OC)c2)c1` gave LYPLA2 inh -3.4, LYPLA1 counter -0.4, PME-1 primary 9.4 and PAD4 inh -0.4.
Screening CCCC[C@@H]1CNCCN1CCc1cccc2ccccc12 returned LYPLA2 inh -0.1, LYPLA1 counter 0.8, PME-1 primary -3.8, PAD4 inh 7.0, GSTO1 inh 2.9 and Fam108B counter 2.3.
`O=C(Cn1sc2ccccc2c1=O)NC12CC3CC(CC(C3)C1)C2` gave LYPLA2 inh -0.1, LYPLA1 counter -5.6, PME-1 primary -0.8, PAD4 inh 16.4*, GSTO1 inh 1.6, Fam108B counter -2.8 and PAD4 confirm 29.8*.
For COc1ccc(C(=O)Oc2ccc3ccc(=O)oc3c2)cc1 the results were LYPLA2 inh 9.3, LYPLA1 counter -4.0, PME-1 primary -1.6, PAD4 inh 0.7, GSTO1 inh 0.5 and Fam108B counter 5.2.
Nc1nc(C2CCCN2S(=O)(=O)c2ccc(Cl)cc2)cs1 (stereo not given) was read as LYPLA2 inh 1.6, LYPLA1 counter 0.1, PME-1 primary 1.8, PAD4 inh 1.1, GSTO1 inh 0.0 and Fam108B counter -2.4.
For CCc1cc(SC#N)cc(CC)c1NC(=O)CCl the results were LYPLA2 inh 2.1, LYPLA1 counter 3.1, PME-1 primary -2.1, PAD4 inh 16.0*, GSTO1 inh 71.1*, Fam108B counter 6.8 and PAD4 confirm -3.9.
For CCOC(=O)/C(C#N)=C/C=C1\C=Cc2ccccc2N1CC the results were LYPLA2 inh 1.4, LYPLA1 counter 3.0, PME-1 primary 5.5, PAD4 inh 87.4*, GSTO1 inh -24.2, Fam108B counter 9.8 and PAD4 confirm 18.6*.
`CCN(CCO)c1ccc(NC(=S)Nc2cccc(S(=O)(=O)N(C)C)c2)cc1` gave LYPLA2 inh -3.7, LYPLA1 counter 0.4, PME-1 primary 1.4, PAD4 inh 40.0*, GSTO1 inh 29.4, Fam108B counter 1.2 and PAD4 confirm -1.3.
`Cc1cc(OC(=O)N2CCOCC2)cc(C)c1Cl` gave LYPLA2 inh 3.3, LYPLA1 counter 0.5, PME-1 primary -5.1, PAD4 inh 4.1, GSTO1 inh 2.4 and Fam108B counter -0.5.
`C=CCC(CC=C)(NC(=O)c1ccccc1C)c1ccccc1` gave LYPLA2 inh -5.7, LYPLA1 counter -4.5, PME-1 primary 1.1, PAD4 inh 16.6*, GSTO1 inh 12.1, Fam108B counter -1.4 and PAD4 confirm 7.6.
`COc1ccccc1C(=O)NC(=O)COC(=O)CCOc1ccc(C)cc1` gave LYPLA2 inh 0.2, LYPLA1 counter -3.5, PME-1 primary 6.2, PAD4 inh 0.6, GSTO1 inh 4.2 and Fam108B counter -1.7.
O=[N+]([O-])c1cc(-c2nnc(-c3ccccc3)o2)ccc1Oc1ccc(Cl)cc1 was read as LYPLA2 inh -4.0, LYPLA1 counter -2.6, PME-1 primary -2.1, PAD4 inh -4.8, GSTO1 inh 1.2 and Fam108B counter 5.2.
CCN(CC)c1ccc2c(c1)oc(=O)c1c(Cl)cc(=O)oc12 was read as LYPLA2 inh 7.2, LYPLA1 counter -1.8, PME-1 primary 0.5, PAD4 inh 25.8*, GSTO1 inh 24.9, Fam108B counter 10.0 and PAD4 confirm 19.1*.
Screening CC(=O)N1CCN(c2ccc(NCc3cccs3)cc2)CC1 returned LYPLA2 inh -0.1, LYPLA1 counter 1.7, PME-1 primary 1.7, PAD4 inh 16.6*, GSTO1 inh 14.6, Fam108B counter 5.0 and PAD4 confirm -3.4.
Cc1cccc(-n2c(N)c(C(=O)NCCN3CCOCC3)c3nc4ccccc4nc32)c1 was read as LYPLA2 inh 6.7, LYPLA1 counter -0.1, PME-1 primary 3.8, PAD4 inh 16.6*, GSTO1 inh 36.9*, Fam108B counter -0.9 and PAD4 confirm -10.8.
Screening CCCc1cnc(N2CCN(S(=O)(=O)c3cccs3)CC2)nc1 returned LYPLA2 inh -4.8, LYPLA1 counter 0.1, PME-1 primary 3.6, PAD4 inh -4.0, GSTO1 inh -3.1 and Fam108B counter -2.1.
For CCOc1cc(CN2CCN(c3cccc(C(F)(F)F)c3)CC2)ccc1OC the results were LYPLA2 inh -2.1, LYPLA1 counter -0.5, PME-1 primary -3.3, PAD4 inh 6.7, GSTO1 inh 0.0 and Fam108B counter 1.4.
